± gives the standard deviation.
These compounds were tested on OVCAR-3-derived ovarian cancer stem-like cells (spheroids) (assay: cell growth relative to untreated control; higher = more growth (less inhibition)). Details: 2.29 µM; 96 h.
Procedure, shortened: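 Percent growth was calculated against untreated wells once blanks were subtracted and Grubbs outliers removed. The cells were OVCAR-3 spheroid-derived stem-like cells, trypsinized and plated at 50,000 cells/mL in stem cell medium on ultra-low attachment 96-well plates for a 24 h preincubation. They were then exposed to compounds at 2.29 uM for 96 h at 37°C, 5% CO2, in 4 replicate wells, and viability was measured by TOX8 resazurin fluorescence (ex 560/em 590 nm) after 4 h.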

| Structure (SMILES) | cell growth [%] |
| --- | --- |
| CCOC(=O)c1ccc(-c2cc(C)no2)[nH]1 | 54.8 ± 10 |
| CCOC(=O)/C=C/c1c(C)[nH]c(=O)[nH]c1=O | 91.2 ± 25 |
| NC(N)=NCCCS(=O)(=O)Nc1ccc(Nc2c3ccccc3nc3cc([N+](=O)[O-])ccc23)cc1 | 127 ± 32 |
| CCC12C[N+]3([O-])CCc4c([nH]c5ccccc45)C(C(=O)OC)(c4cc5c(cc4OC)N(C)C4C(O)(C(=O)OC)C(OC(C)=O)C6(CC)C=CCN7CCC54C76)CC(C3)C1O2 (centres undefined) | 27.9 ± 4.2 |
| O=C(c1ccccc1)C1OC12C(=O)Nc1c(Cl)cc(Cl)cc12 (centres undefined) | 94.6 ± 19 |
| CCc1cccc(CC)c1NC(=O)C(C#N)C1=C(Cl)C(=O)c2ccccc2C1=O (centres undefined) | 70.3 ± 31 |
| CC(=O)c1ccc(Oc2ccc(/C(C)=N/N=C(N)N)cc2)cc1 | 32.4 ± 7.5 |
| CC1(C)CCCC2(C)C3=C(CCC12)C(=O)OC3 (centres undefined) | 84.4 ± 24 |
| O=C1C=CC(=O)c2c(O)c(N3CCN(CCOCCO)CC3)c(Br)c(O)c21 | 18 ± 6.4 |
| COc1cc(C(O)CCBr)c(OC)cc1C (centres undefined) | 86.9 ± 26 |
| CC(C)(C)C1CCC2(CC1)CCN(CCCN1CCOCC1)CC2 | 119 ± 12 |
| C=CC(=O)N1C/C(=C\c2ccc(Cl)cc2)C(=O)/C(=C/c2ccc(Cl)cc2)C1 | 59.7 ± 22 |
| S=C(Nc1ccccc1)N(/N=C/C=C/c1ccccc1)c1nnc(-c2ccccc2)c(-c2ccccc2)n1 | 132 ± 57 |
| N#CC1(C#N)C2C=CC(c3coc4cccc2c34)C1(C#N)C#N (centres undefined) | 20.9 ± 5.5 |
| Cc1ccc2ccc3ccc(C)nc3c2n1 | 18.5 ± 10 |
| COc1cc2c[n+](C)c3c4cc5c(cc4ccc3c2cc1OC)OCO5 | 48.7 ± 21 |
| Oc1ccc(/C=N/NC(=S)Nc2cccnc2)nc1 | 145 ± 23 |
| Cc1ccc(C)c2c(N=Nc3ccccc3[N+](=O)[O-])c(O)[nH]c12 | 138 ± 41 |
| CCOC(=O)Nc1nc2ccc(Cn3cccc3)cc2[nH]1 | 127 ± 20 |
| C=C1C(=O)OCC2C(C(=O)O)=CC3C(C)C(C)=CC123 (centres undefined) | 76.4 ± 10 |

| Structure (SMILES) | cell growth [%] |
| --- | --- |
| CCN(CC)CCOc1ccccc1/C=C/c1noc2ccccc12 | 79.3 ± 18 |
| COC(=O)Nc1nc2ccc(Br)cc2[nH]1 | 107 ± 23 |
| Nc1ccc(S(=O)(=O)Nc2cnc3c(Cl)cccc3n2)cc1 | 100 ± 15 |
| CC1(C)NC(=O)N(CCCCCCN2C(=O)NC(C)(C)C2=O)C1=O | 85.8 ± 22 |
| COc1cc2c3c(c1OC)-c1cc4c(cc1CC3(C#N)N(C(=O)c1ccccc1)CC2)OCO4 (centres undefined) | 93.1 ± 24 |
| Cc1cc(Cl)ccc1N1C(=O)C(=O)C(c2nc3ccccc3o2)C(=O)C1=O | 134 ± 53 |
| O=[N+]([O-])c1ccc(N=Nc2c(O)[nH]c3ccccc23)c([N+](=O)[O-])c1 | 132 ± 29 |
| CC(C)(O)CCC(O)C(C)(O)C1CCC2(O)C3=CC(=O)C4(O)CC(O)C(O)CC4(C)C3CCC12C.CC(C)(O)CCC(O)C(C)(O)C1CCC2(O)C3=CC(=O)C4CC(O)C(O)CC4(C)C3CCC12C (centres undefined) | 98 ± 21 |
| COc1cc(O)c2c(c1)C(=O)c1cc3c(c(O)c1C2=O)C(OC1OC(C)C(O)C(O)C1OC)C(OC)C(C)(O)C3=O (centres undefined) | 17.1 ± 7.5 |
| CCCCOc1ccc(NC(N)=Nc2ccc(Cl)cc2)cc1 | 124 ± 20 |
| [N-]=[N+]=Nc1ccc2c(c1)Sc1ccccc1N2CCCCN1CCN(Cc2ccc(C(=O)c3ccccc3)cc2)CC1 | 95.1 ± 13 |
| OCCNCN(CNCCO)c1nc(N(CNCCO)CNCCO)nc(N(CNCCO)CNCCO)n1 | 126 ± 24 |
| O=C(CC(=O)c1ccccc1NC1=Cc2ccccc2C(=O)C1=O)C(=O)NC1=C(Cl)C(=O)c2ccccc2C1=O | 33.3 ± 13 |
| c1ccc(-c2cccc(-c3ccccn3)n2)nc1 | 79.9 ± 17 |
| COc1cc(C(C)c2cc3c(cc2OCCO)OCO3)cc(OC)c1OC (centres undefined) | 24.7 ± 6.7 |
| C/C=C(\CCC1NCCc2c1[nH]c1ccccc21)[Si](C)(C)C (centres undefined) | 86.5 ± 9.4 |
| NC(N)=N/N=C(\c1ccc(Cl)cc1)C1CC1 | 200 ± 43 |
| OC(CN1CCCCC1)c1ccc(/C=C/c2ccc(Cl)cc2)cc1 (centres undefined) | 112 ± 16 |
| O=[n+]1c2c(n([O-])c3ccccc31)-c1cccc3cccc-2c13 | 92 ± 21 |

— the supplement of paper PMC3484114
